The text below walks through data of PubChem BioAssay (NCI).

Among the test systems are NCI-H23 lung; NCI-H226 lung; NCI-H322M lung; HOP-62 NSCLC; NCI-H460 lung; HOP-92 NSCLC; NCI-H522 lung; A549/ATCC NSCLC; 786-0 renal; COLO 205 colon; DU-145 prostate; K-562 leukemia; MALME-3M melanoma; MDA-MB-231 breast; RXF 393 renal; SF-268 CNS; SF-295 CNS; SF-539 CNS; UACC-257 melanoma; M14 melanoma.
Assay in all cases: NCI-60 one-dose screen, 48 h (100 = growth as untreated, 0 = no growth, -100 = all killed)
What all share (conditions): 10 µM unless noted

The panel holds about 83,000 compounds, 20% with a hit somewhere; the sample as a whole holds those more often.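 A percent growth of 40 corresponds to 60% growth inhibition; 0 means no net growth; -100 means all cells died. Active threshold: below 10.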 Values without a mark were called inactive. Calls of active or inactive are those of the source.

Turning to `CC(C)Nc1cc(-c2c[nH]c(C(=O)N[C@H](CO)c3cccc(Cl)c3)c2)c(Cl)cn1`, the growth in the experiment with NCI-H23 lung was 19.9%; in the experiment on NCI-H226 lung, 38%; with NCI-H322M lung, 17.5%; in the experiment with HOP-62 NSCLC, 28.6%; with NCI-H460 lung, 25.2%; with HOP-92 NSCLC it was -18.5% (active). Further, the growth is 22.2% in the experiment on NCI-H522 lung; 14.8% in the experiment with A549/ATCC NSCLC; 42.4% with 786-0 renal; -19.2% (active) in the experiment on COLO 205 colon; 57.4% with DU-145 prostate; 19.8% in the experiment with K-562 leukemia. For the same compound, the growth was 9.08% (active) in the experiment on MALME-3M melanoma; 20.1% with MDA-MB-231 breast; 2.5% (active) in the experiment on RXF 393 renal; 59.6% with SF-268 CNS; 45.6% with SF-295 CNS; 45.2% with SF-539 CNS. Moreover, the growth was -9.52% (active) in the experiment with UACC-257 melanoma and 3.28% (active) in the experiment with M14 melanoma.
Consider `CCCCn1c(C)nc2ccc(Nc3nc(N4CCN(C)CC4)nc4nc[nH]c34)cc21`, for which the growth in the experiment on NCI-H23 lung is 95.5%; with NCI-H226 lung, 93%; in the experiment with NCI-H322M lung, 91.3%; in the experiment with HOP-62 NSCLC, 90.9%; with NCI-H460 lung, 104%; in the experiment with HOP-92 NSCLC, 64.8%. In addition, the growth is 87.2% in the experiment with NCI-H522 lung; 94.2% in the experiment on A549/ATCC NSCLC; 92.8% in the experiment with 786-0 renal; 87.9% in the experiment on COLO 205 colon; 91.8% in the experiment with DU-145 prostate; 83.2% in the experiment with K-562 leukemia. Further, the growth in the experiment with MALME-3M melanoma is 102%; in the experiment on MDA-MB-231 breast, 86.2%; with RXF 393 renal, 95%; in the experiment with SF-268 CNS it was 73.2%; in the experiment on SF-295 CNS, 105%; with SF-539 CNS, 87.6%. In addition, the growth was 101% in the experiment with UACC-257 melanoma and 107% with M14 melanoma.
Take `Nc1nc(Nc2ccccc2)c(C=Nc2ccccc2)c(=O)[nH]1`: the growth is 88.5% with NCI-H23 lung; 86.5% in the experiment with NCI-H226 lung; 93.3% in the experiment with NCI-H322M lung; 73.7% with HOP-62 NSCLC; 102% in the experiment on NCI-H460 lung; 66.8% with HOP-92 NSCLC. Besides, the growth was 57.9% with NCI-H522 lung; 89.6% in the experiment with A549/ATCC NSCLC; 93.5% in the experiment on 786-0 renal; 107% in the experiment on COLO 205 colon; 103% with DU-145 prostate; 90.4% in the experiment with K-562 leukemia. Besides, the growth in the experiment on MALME-3M melanoma was 103%; in the experiment with MDA-MB-231 breast it was 104%; with RXF 393 renal it was 91.7%; in the experiment with SF-268 CNS, 94%; in the experiment on SF-295 CNS, 95.5%; in the experiment on SF-539 CNS, 85.5%. The growth in the experiment on UACC-257 melanoma was 93.6%; in the experiment with M14 melanoma, 91.5%.
Regarding `CCCCCCCC12Cc3ccccc3C1=Nc1c(c3ccccc3n1C)C2=O` (stereo not given), the growth with NCI-H23 lung is 84.8%; in the experiment on NCI-H226 lung, 77.8%; in the experiment with NCI-H322M lung, 88.4%; with HOP-62 NSCLC, 84%; in the experiment with NCI-H460 lung, 92.7%; with HOP-92 NSCLC, 93.4%. Further, the growth in the experiment with NCI-H522 lung is 48.1%; in the experiment on A549/ATCC NSCLC, 75.5%; with 786-0 renal, 105%; in the experiment with COLO 205 colon, 112%; in the experiment on DU-145 prostate it was 120%; in the experiment with K-562 leukemia it was 85.9%. The growth is 95.2% with MALME-3M melanoma; 82.4% with MDA-MB-231 breast; 104% in the experiment on RXF 393 renal; 100% in the experiment with SF-268 CNS; 97.4% in the experiment with SF-295 CNS; 111% in the experiment on SF-539 CNS. In addition, the growth was 82.3% in the experiment with UACC-257 melanoma and 95.3% with M14 melanoma.
On to `CCOC(=O)c1sc(NC(=O)COc2ccc(/C=C3\Cc4ccc(Cl)cc4C3=O)cc2)nc1C`, for which the growth in the experiment on NCI-H23 lung is 97.1%; with NCI-H226 lung, 97.1%; in the experiment on NCI-H322M lung it was 103%; with HOP-62 NSCLC, 109%; in the experiment with NCI-H460 lung it was 95%; in the experiment on HOP-92 NSCLC it was 92.5%. Also, the growth is 97.2% in the experiment with NCI-H522 lung; 104% in the experiment with A549/ATCC NSCLC; 110% in the experiment with 786-0 renal; 118% in the experiment with COLO 205 colon; 117% with DU-145 prostate; 102% with K-562 leukemia. The growth with MALME-3M melanoma was 110%; in the experiment with MDA-MB-231 breast, 90.6%; in the experiment on RXF 393 renal it was 116%; in the experiment with SF-268 CNS it was 114%; in the experiment with SF-295 CNS, 127%; in the experiment on SF-539 CNS, 86.9%. The growth is 112% in the experiment with UACC-257 melanoma and 107% with M14 melanoma.
As to `COCc1c(-c2ccc(NC(=O)Nc3cc(C(F)(F)F)ccc3F)c(F)c2)c2c(N)ncnn2c1CN1CCOCC1`, the growth is -53.4% (active) in the experiment with NCI-H23 lung; -7.25% (active) in the experiment with NCI-H226 lung; -17% (active) in the experiment with NCI-H322M lung; -58.9% (active) with HOP-62 NSCLC; -47.2% (active) with NCI-H460 lung; -32.8% (active) in the experiment on HOP-92 NSCLC. In addition, the growth with NCI-H522 lung was -55.3% (active); with A549/ATCC NSCLC it was -18.8% (active); in the experiment with 786-0 renal it was -43.5% (active); with COLO 205 colon, -88.8% (active); in the experiment with DU-145 prostate it was -4% (active); with K-562 leukemia it was 1.74% (active). In addition, the growth in the experiment on MALME-3M melanoma is -37% (active); with MDA-MB-231 breast it was -50% (active); in the experiment with RXF 393 renal it was -88.4% (active); with SF-268 CNS it was -14.5% (active); with SF-295 CNS, -54.2% (active); with SF-539 CNS, -71.5% (active). The values for the growth in the experiment on UACC-257 melanoma and with M14 melanoma were -9.75% (active) and -41% (active), respectively.
`N#Cc1ccc(-n2nnc3ccccc32)cc1C#N`: the growth in the experiment on NCI-H23 lung is 94%; with NCI-H226 lung it was 96.7%; in the experiment with NCI-H322M lung it was 111%; in the experiment on HOP-62 NSCLC it was 94.6%; with NCI-H460 lung, 107%; in the experiment with HOP-92 NSCLC, 103%. The growth is 88.1% in the experiment with NCI-H522 lung; 87.2% in the experiment on A549/ATCC NSCLC; 99.5% with 786-0 renal; 104% in the experiment with COLO 205 colon; 93.5% in the experiment on DU-145 prostate; 93% with K-562 leukemia. The growth was 96.6% with MALME-3M melanoma; 111% in the experiment with MDA-MB-231 breast; 100% in the experiment on RXF 393 renal; 105% with SF-268 CNS; 91.5% with SF-295 CNS; 101% in the experiment on SF-539 CNS. Besides, the growth in the experiment with UACC-257 melanoma is 89.4%; with M14 melanoma, 106%.
